# Hits are enriched below; roughly 27% of the tested compounds scored in any of these assays.
# CYP2C9 inh: blocks human cytochrome P450 2C9. P11712. CYP2C9 Supersomes, luciferin-H conversion, luminescence. inhibition, % at 5 µM. 96,000 compounds, 20% hits. AID 777;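 active means blocking of liver enzyme CYP2C9 beyond about 50% at 5 µM, limit read from the data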
# CYP2C19 activ: cytochrome P450 2C19 (human) activation; P33261; recombinant CYP2C19, luciferin-H EGE luminescence; stronger effect = higher value; 0 = fully inhibited enzyme, 1 = untreated enzyme; activation factor at 5 µM; 96,000 tested, under 10 active;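 active means activation factor of at least 2 at 5 µM in the primary screen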
# Target sequence (P33261 whole entry, looked up): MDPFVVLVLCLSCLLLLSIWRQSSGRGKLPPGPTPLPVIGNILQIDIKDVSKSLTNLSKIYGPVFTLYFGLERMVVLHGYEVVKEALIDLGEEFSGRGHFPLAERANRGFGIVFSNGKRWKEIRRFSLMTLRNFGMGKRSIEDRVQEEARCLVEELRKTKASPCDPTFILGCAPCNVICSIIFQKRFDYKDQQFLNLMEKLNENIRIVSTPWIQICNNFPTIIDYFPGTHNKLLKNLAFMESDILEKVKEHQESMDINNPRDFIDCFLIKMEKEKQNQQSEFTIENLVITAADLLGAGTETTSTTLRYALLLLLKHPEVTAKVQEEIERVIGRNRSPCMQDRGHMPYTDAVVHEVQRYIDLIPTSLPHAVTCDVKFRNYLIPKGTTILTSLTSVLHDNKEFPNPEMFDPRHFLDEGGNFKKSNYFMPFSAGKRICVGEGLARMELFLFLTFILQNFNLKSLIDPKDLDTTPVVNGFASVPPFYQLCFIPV
# CYP2C9 activ: activators of human CYP2C9 | P11712 | recombinant CYP2C9, luciferin-H conversion, luminescence; stronger effect = higher value; factor 1 = untreated enzyme, 0 = blocked | activation factor at 5 µM | 96,000 compounds, 1.4% hits | AID 1024;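 active means activation factor of 2 or more for CYP2C9 at a 5 µM dose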
# CYP2C19 inh: inhibitors of human CYP2C19. P33261. CYP2C19 Supersomes, luciferin-H EGE luminescence, 30 min. inhibition, % at 5 µM. 96,000 compounds, 21% hits. AID 778;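 active means CYP2C19 inhibition above a set limit at 5 µM in the primary screen, cut at about 50% in these data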
# Cav32 inh: blocks human Cav3.2 T-type calcium channel. O95180. Cav3.2-expressing cells, Fluo-4 calcium fluorescence FDSS; stronger effect = lower value. B-score at 10 µM. 100,000 compounds, 4% hits;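 active means single-dose well whose peak fluorescence ratio is a statistical outlier from its plate by either plate-standardised score or position-corrected B-score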
# Hits are given with their value; . = inactive; / = no result given.
SMILES,CYP2C9 inh,CYP2C19 activ,CYP2C9 activ,CYP2C19 inh,Cav32 inh
Cc1ccc(S(=O)(=O)N(C)CCCC(=O)N2CCN(C=O)CC2)cc1,.,.,.,.,.
CC(Oc1ccccc1)C(=O)N1CCC2(CC1)Oc1ccc(F)cc1C(=O)C21CC(c2ccc(Cl)cc2)=NO1 (stereo unspecified),/,/,/,/,.
CCOC(=O)c1[nH]c2c(c1C)C(=O)CC(c1ccc(OC)c(OC)c1)C2 (stereo unspecified),81,.,.,.,.
COc1ccc(-c2cc(C(=O)Nc3c(C)nn(Cc4ccc(Cl)cc4)c3C)no2)cc1,.,.,.,51,-4.6
CCCC(=O)c1ccc(N2CCN(C(=O)c3ccccc3Br)CC2)c(F)c1,.,.,.,.,.
COc1ccc2c3c(cccc13)N(C)N=C2C,63,.,.,74,/
O=C(NCCc1ccc(Cl)cc1)C1CCN(S(=O)(=O)c2cccc3nonc23)CC1,.,.,2.5,.,/
CC(C)(C)c1nc(S(=O)(=O)c2ccc(Cl)cc2)c(N2CCOCC2)o1,.,.,.,.,.
Cc1cnc(C(=O)Nc2ccccc2-c2ccc(C)o2)cn1,89,.,.,.,.
COc1ccc(NCc2nnc(SCC(=O)c3ccc(OC)cc3)o2)cc1,.,.,2,.,.
COCCn1c(SCc2cnc(-c3ccccc3)s2)nnc1-c1ccncc1,.,.,.,82,.
O=C(Nc1ccncc1)C1(c2ccccc2)CCCC1,95,.,.,100,.
CC(=O)Nc1cc2c(cc1NC(=O)c1cnccn1)OCCO2,.,.,.,.,.
Cc1ccc(-n2c(-c3ccccc3)nnc2-c2cccs2)cc1,/,/,/,/,.
Cc1ccc(CNC(=O)c2ccc3c(c2)S(=O)(=O)c2ccccc2C3=O)o1,/,/,/,/,.
CC(=O)Cc1nsc(NC(=O)c2cc(-c3ccccc3Cl)oc2C)n1,.,.,.,.,/
O=C(CCCSc1nnc(SCCCC(=O)c2ccc(F)cc2)s1)c1ccc(F)cc1,76.4,.,.,55.7,.
COc1ccc(CCNC(=O)c2cccnc2)cc1,.,.,.,.,.
Nc1nc2ccc([N+](=O)[O-])c(N)c2s1,.,.,.,.,.
O=C1c2ccccc2S(=O)(=O)N1Cc1cc(=O)n2ccsc2n1,.,.,.,.,.
Cc1ccc(-c2nn(C)c(=O)c3ccccc23)cc1S(=O)(=O)N1CCCC1,63,.,.,51,/
Cc1cc(C(=O)COc2ccc(-c3nnco3)cc2)c(C)n1Cc1ccccc1,61.8,.,.,60.0,.
Cn1c(=O)oc2cc(S(=O)(=O)N3CCN(c4cccc(Cl)c4)CC3)ccc21,.,.,.,.,.
CC(C)=CC(=O)OCC(=O)Nc1nc(C)c(Cl)cc1Cl,.,.,.,83,.
CSCCC(NC(=O)COc1ccccc1)C(=O)N1CCN(c2ccccc2F)CC1 (stereo unspecified),78,.,.,74,.
SMILES,CYP2C9 inh,CYP2C19 activ,CYP2C9 activ,CYP2C19 inh,Cav32 inh
c1ccc(CSc2nnc(-c3cccs3)o2)cc1,.,.,.,.,.
COc1ccc(OCCc2nnc(N)s2)cc1,.,.,.,.,.
CN(C)c1nc(SCc2ccc(Cl)cc2)nc2c1CCCC2,86,.,.,69,.
Cc1ccc(C(=O)CSc2nc3cc(S(=O)(=O)N4CCOCC4)ccc3o2)cc1,82,.,.,.,.
c1ccc(Cn2cc(CSc3ccccc3)nn2)cc1,/,/,/,/,.
COc1ccc(N2C(=O)CCC2(C#N)c2ccc(OC)cc2)cc1 (stereo unspecified),.,.,.,66,.
C/C=C/C=C\C(=O)Nc1cccc(C2=NOC3(C2)C[C@@H](C(N)=O)N(C(=O)c2cc([N+](=O)[O-])cc([N+](=O)[O-])c2)C3)c1 (stereo partly specified),/,/,/,/,.
CCCc1ccc(C(C)NC(=O)c2cnccn2)cc1 (stereo unspecified),53,.,.,76,.
O=C1CC(N2CCN(c3ccc(S(=O)(=O)N4CCOCC4)cc3)CC2)C(=O)N1Cc1ccccc1 (stereo unspecified),.,.,.,.,.
CC(C)c1[nH]nc2c1C(Cc1ccccc1)C(C#N)=C(N)O2 (stereo unspecified),57.3,.,.,95.2,-8.63
CCOC(=O)c1c(C(C)(C)C)oc2ccc(OCC#N)cc12,57,.,.,.,.
COc1cc(NC(=O)c2ccc(S(=O)(=O)N(C)C)cc2)cc(OC)c1OC,.,.,.,.,.
CCOC(=O)C1=C(C)N=C(/N=C/N(C)C)SC1c1ccccc1 (stereo unspecified),.,.,.,70.6,.
O=C(O)CN(c1ccccc1F)S(=O)(=O)c1ccccc1,.,.,.,.,.
CCOCCn1c(CN2CCC(Cc3ccccc3)CC2)nc2c1c(=O)n(C)c(=O)n2C,.,.,.,.,.
CC1CCC(NC(=O)CC2Oc3ccccc3NC2=O)CC1 (stereo unspecified),.,.,2.3,.,.
CCOC(=O)CNC(=O)Cn1cnc2sc(C)c(S(=O)(=O)N3CCC(C)CC3)c2c1=O,/,/,/,/,.
O=C(NC1CCCCCCC1)c1ccc(CNc2c(N3CCOCC3)c(=O)c2=O)cc1,.,.,.,.,.
COCc1cc(C)nc(SCC(=O)Nc2cccc3cccnc23)c1C#N,.,.,.,.,.
CCn1nccc1C(=O)Nc1cc(Cl)cc(Cl)c1,/,/,/,/,-3.8
NC(=O)CSc1nnc(Cn2c(=O)sc3ccccc32)n1-c1ccccc1,/,/,/,/,.
OCC#CCSc1nnc(-c2ccc(Br)cc2)o1,.,.,.,60,.
COc1ccc(Nc2nc3ccccc3nc2NS(=O)(=O)c2cccs2)cc1,87.5,.,.,.,.
CC(=O)c1ccc(NS(=O)(=O)c2ccccc2)cc1,79,.,.,61,.
Cc1nn(-c2ccccc2)c2sc(C(=O)NNC(=O)COc3ccccc3)cc12,.,.,.,.,.
O=C(CSc1nnnn1C1CCCC1)NCc1ccc2c(c1)OCO2,61,.,.,.,.
CC(O)c1nc2ccccc2n1C/C=C/c1ccccc1 (stereo unspecified),55,.,.,98,.
CC(=O)c1cccc(NC(=O)c2nccnc2C(=O)O)c1,.,.,.,.,.
COc1cccc(Sc2ccccc2CN(C)C)c1,.,.,.,72,.
